Test results: PubChem BioAssay (NCI)
“And” between values parts separate entries of the source, which are not always exact repeats. Equal entries are not always repeated. Compounds without any hit were thinned out: in the full panel of roughly 83,000, 20% have a hit.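 Negative percent growth values reflect cell death: -40 means 40% of the cells present at the start died, and -100 means all died.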 The source made the active and inactive calls. The calls were made as follows: active = growth percent below 10; inactive = the rest.

Key:
Test in all cases: NCI-60 one-dose screen, 48 h (100 = growth as untreated, 0 = no growth, -100 = all killed)
Conditions in all cases: 10 µM unless noted
NCI-H23 lung = test system: NCI-H23 lung
NCI-H226 lung = test system: NCI-H226 lung
NCI-H322M lung = test system: NCI-H322M lung
HOP-62 NSCLC = test system: HOP-62 NSCLC
NCI-H460 lung = test system: NCI-H460 lung
HOP-92 NSCLC = test system: HOP-92 NSCLC
NCI-H522 lung = test system: NCI-H522 lung
A549/ATCC NSCLC = test system: A549/ATCC NSCLC
786-0 renal = test system: 786-0 renal
COLO 205 colon = test system: COLO 205 colon
DU-145 prostate = test system: DU-145 prostate
K-562 leukemia = test system: K-562 leukemia
MALME-3M melanoma = test system: MALME-3M melanoma
MDA-MB-231 breast = test system: MDA-MB-231 breast
RXF 393 renal = test system: RXF 393 renal
SF-268 CNS = test system: SF-268 CNS
SF-295 CNS = test system: SF-295 CNS
SF-539 CNS = test system: SF-539 CNS
UACC-257 melanoma = test system: UACC-257 melanoma
M14 melanoma = test system: M14 melanoma

SMILES | growth (NCI-H23 lung) | growth (NCI-H226 lung) | growth (NCI-H322M lung) | growth (HOP-62 NSCLC) | growth (NCI-H460 lung) | growth (HOP-92 NSCLC) | growth (NCI-H522 lung) | growth (A549/ATCC NSCLC) | growth (786-0 renal) | growth (COLO 205 colon) | growth (DU-145 prostate) | growth (K-562 leukemia) | growth (MALME-3M melanoma) | growth (MDA-MB-231 breast) | growth (RXF 393 renal) | growth (SF-268 CNS) | growth (SF-295 CNS) | growth (SF-539 CNS) | growth (UACC-257 melanoma) | growth (M14 melanoma)
O=C1c2cc3c(cc2-c2c1c1ccc(Cl)cc1c(=O)n2CCCn1ccnc1)OCO3 | -38.2% (active) | 1.03% (active) | 10.5% (inactive) | 5.44% (active) | 2.4% (active) | -2.88% (active) | -26.1% (active) | 19.6% (inactive) | -40.9% (active) | 14.5% (inactive) | -42.2% (active) | 1.87% (active) | -24.6% (active) | 46.4% (inactive) | -36.7% (active) | 8.11% (active) | -10.1% (active) | -50.3% (active) | -3.1% (active) | -28.6% (active)
CC(C)(C)CC(N)=O | 100% (inactive) | 95.6% (inactive) | 108% (inactive) | 89.4% (inactive) | 103% (inactive) | 104% (inactive) | 111% (inactive) | 97.6% (inactive) | 101% (inactive) | 109% (inactive) | 111% (inactive) | 116% (inactive) | 102% (inactive) | – | 103% (inactive) | 105% (inactive) | 92.5% (inactive) | 95.3% (inactive) | 95% (inactive) | 92% (inactive)
COc1cc(NS(=O)(=O)C(C)C)cc(-c2cc(-c3ccc(N4CCNCC4)cc3)cnc2N)c1 | 84.1% (inactive) | 61.1% (inactive) | 91% (inactive) | 103% (inactive) | 97.1% (inactive) | 61.8% (inactive) | 52.8% (inactive) | 76.9% (inactive) | 45.1% (inactive) | 84.4% (inactive) | 90.8% (inactive) | 5.48% (active) | 79.6% (inactive) | 89.8% (inactive) | 41% (inactive) | 70.3% (inactive) | 91.7% (inactive) | 58.3% (inactive) | 91.4% (inactive) | 58.6% (inactive)
CC1=CC=C(NC(=O)/C=C/c2ccccc2)CC1Nc1nccc(-c2cccnc2)n1 (configuration not stated) | 69% (inactive) | 66% (inactive) | 67.2% (inactive) | 54.8% (inactive) | 66.9% (inactive) | 60.3% (inactive) | 69% (inactive) | 42.4% (inactive) | 15.9% (inactive) | 26.7% (inactive) | 30.9% (inactive) | 10.2% (inactive) | 45.2% (inactive) | 51.5% (inactive) | 0.475% (active) | 54% (inactive) | 44.1% (inactive) | 14% (inactive) | 8.14% (active) | 23.7% (inactive)
O=C(/C=C\c1ccc(Cl)c(Cl)c1)c1ccccc1 | 89.1% (inactive) | 88.2% (inactive) and 92.3% (inactive) | 107% (inactive) | 100% (inactive) and 91.4% (inactive) | 101% (inactive) and 100% (inactive) | 70.7% (inactive) | 81% (inactive) and 87.1% (inactive) | 86.7% (inactive) and 93.1% (inactive) | 84.9% (inactive) and 104% (inactive) | 99.9% (inactive) and 121% (inactive) | 84.3% (inactive) and 109% (inactive) | 32.7% (inactive) and 95.9% (inactive) | 104% (inactive) and 115% (inactive) | 108% (inactive) and 99.7% (inactive) | 86.3% (inactive) and 110% (inactive) | 98.4% (inactive) and 103% (inactive) | 97.5% (inactive) and 99.2% (inactive) | 111% (inactive) and 110% (inactive) | 97.7% (inactive) | 97.2% (inactive) and 115% (inactive)
Cc1ccc2nc3ccccc3c(NCc3ccc(Cl)cc3)c2c1 | 46% (inactive) | 72.3% (inactive) | 55.9% (inactive) | 65.3% (inactive) | 29.5% (inactive) | -4.63% (active) | 54.2% (inactive) | 40.8% (inactive) | 34.7% (inactive) | -53.3% (active) | 51.4% (inactive) | 2.63% (active) | -14% (active) | 37.7% (inactive) | 29% (inactive) | 79.1% (inactive) | 43.7% (inactive) | 40.2% (inactive) | -2.88% (active) | -17.1% (active)
COc1ccc(-c2csc(NC(=O)CN3CCN(CCO)CC3)n2)cc1NS(=O)(=O)c1cccc2c(N(C)C)cccc12 | 88.1% (inactive) | 92.5% (inactive) | 89.9% (inactive) | 79.9% (inactive) | 67.1% (inactive) | 50.7% (inactive) | 79% (inactive) | 75.7% (inactive) | 57.7% (inactive) | 62% (inactive) | 78.4% (inactive) | 23.1% (inactive) | -67.9% (active) | 71.9% (inactive) | 57.7% (inactive) | 81.2% (inactive) | 29.7% (inactive) | 65.7% (inactive) | 68.4% (inactive) | -73.6% (active)
N=c1c2c(-c3ccccc3)c(-c3ccccc3)oc2ncn1NC(=O)c1cccnc1 | 93.2% (inactive) | 108% (inactive) | 98.7% (inactive) | 102% (inactive) | 105% (inactive) | 91% (inactive) | 95.1% (inactive) | 103% (inactive) | 99% (inactive) | 115% (inactive) | 106% (inactive) | 87.8% (inactive) | 114% (inactive) | 102% (inactive) | 117% (inactive) | 106% (inactive) | 101% (inactive) | 97.2% (inactive) | 105% (inactive) | 105% (inactive)
COc1cc(F)c(/C=C/c2cc(/C=C/c3cc(OC)c(OC)cc3F)n(-c3cc(F)cc(F)c3)n2)cc1OC | -20.2% (active) | 98.1% (inactive) | 15.2% (inactive) | 85.8% (inactive) | 47% (inactive) | 80.9% (inactive) | 47.1% (inactive) | 44.1% (inactive) | 88.3% (inactive) | – | 43.1% (inactive) | 20.3% (inactive) | -6.11% (active) | 54.9% (inactive) | 85.6% (inactive) | 34% (inactive) | 54.2% (inactive) | 83.4% (inactive) | 24% (inactive) | -19.5% (active)
COc1cc2c(cc1OCCCOC1=C=C=C(c3ccc4c(c3)c3cc(-c5ccc(OCCCOc6cc7c(cc6OC)C(=O)N6CCC[C@H]6C=N7)cc5)ccc3n4S(=O)(=O)c3ccc(C)cc3)C=C1)N=C[C@@H]1CCCN1C2=O | 36.7% (inactive) | 22.8% (inactive) | 216% (inactive) | 116% (inactive) and 54.5% (inactive) | 15.5% (inactive) | 69.3% (inactive) | -8.9% (active) | 56.4% (inactive) | 115% (inactive) and 1.63% (active) | 49% (inactive) | -66.5% (active) | 8.45% (active) | 240% (inactive) | 23.3% (inactive) | – | -41.8% (active) | -26% (active) | 13.3% (inactive) | 52.6% (inactive) | 22.2% (inactive)
COc1ccc(-c2cc3cnc4ccccc4c3oc2=O)cc1 | 94.4% (inactive) | 103% (inactive) | 94.5% (inactive) | 105% (inactive) | 104% (inactive) | 73.5% (inactive) | 97.4% (inactive) | 101% (inactive) | 89% (inactive) | 103% (inactive) | 97.8% (inactive) | 28.1% (inactive) | 97% (inactive) | 88.2% (inactive) | 86.5% (inactive) | 99.7% (inactive) | 96.7% (inactive) | 102% (inactive) | 96.4% (inactive) | 106% (inactive)
COc1cc(/C=N/NC(=O)CCN2c3ccccc3Sc3ccccc32)cc(OC)c1OC | 71.8% (inactive) | 79.3% (inactive) | 83.2% (inactive) | 101% (inactive) | 95.8% (inactive) | 61.5% (inactive) | 70.3% (inactive) | 79% (inactive) | 96.8% (inactive) | 105% (inactive) | 97.4% (inactive) | 61.7% (inactive) | 93.3% (inactive) | 68.5% (inactive) | 85.8% (inactive) | 93.8% (inactive) | 74.3% (inactive) | 85.6% (inactive) | 92.7% (inactive) | 79.3% (inactive)
O=C(Nc1ccc2ncsc2c1)c1csc(Nc2ccc3[nH]ncc3c2)n1 | 62% (inactive) | 59% (inactive) | 51.5% (inactive) | 61.7% (inactive) | 19.5% (inactive) | 67.5% (inactive) | 24.7% (inactive) | 44.3% (inactive) | 42.8% (inactive) | 31.2% (inactive) | 35.5% (inactive) | 28.1% (inactive) | 57.1% (inactive) | 62.9% (inactive) | 13.9% (inactive) | 55.8% (inactive) | 25.5% (inactive) | 22.9% (inactive) | 63.8% (inactive) | 25.2% (inactive)
COc1cc2cc(NCc3ccncc3)nc(C)c2cc1OC | 91.5% (inactive) | 89.7% (inactive) | 103% (inactive) | 62% (inactive) | 102% (inactive) | 87.2% (inactive) | 80.4% (inactive) | 78.9% (inactive) | 71.8% (inactive) | 95.8% (inactive) | 107% (inactive) | 126% (inactive) | 108% (inactive) | 85.9% (inactive) | 98.5% (inactive) | 81.9% (inactive) | 71.3% (inactive) | 89.3% (inactive) | 79.3% (inactive) | 82% (inactive)
